Assay [1] has as its target Lysosomal acid glucosylceramidase (Homo sapiens) (UniProt P04062). Nature of the assay: Glucocerebrosidase-p2 (AID 348; in the data active = potency below about 10 µM; note: potency is the fitted concentration of half-maximal effect). The following applies: purified GBA, blue fluorogenic substrate, 40 min. In outline: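 Compounds titrated from 0.6 nM upwards against 0.2 nM enzyme in pH 5.9 citric acid/KH2PO4, taurocholate, tween-20; blue fluorogenic substrate 80 uM, 40 min room temperature, stopped and read Ex 365/Em 440 for AC50.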

Assay [2] can be described thus: AP1 Signaling Pathway (AID 357).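 Note: ME-180 reporter cells stimulated with EGF at its EC50 level; % is set by controls: 0 for no effect and ±100 for the full control effect.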 The following applies: ME-180 AP-1-bla reporter, EGF-induced, beta-lactamase ratio, 5 h; at 7.69 µM (top of the series) unless noted. In outline: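 First, ME-180 AP-1-bla cells were cultured overnight at 37 °C in low-serum Opti-MEM. Next, titrated compounds with EC50 EGF were incubated 5 hours. Finally, CCF4 was added for 2.5 hours and the 460/530 nm ratio recorded.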

Assay [3] addresses Cytochrome P450 1A2 (Homo sapiens) (UniProt P05177). The assay can be described thus: p450-cyp1a2 (AID 410; calls by dose curve; note: potency is the fitted concentration of half-maximal effect). The note with it: recombinant CYP1A2, luciferin-ME demethylation, luminescence; series mostly up to 11.4 µM. The procedure, abridged: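 Luminescent readout of luciferin formed from Luciferin-ME by human CYP1A2; data normalized against complete inhibition by 57 uM furafylline. Enzyme 20nM, substrate 100uM at Km, 100mM KPO4 buffer, 60 min reaction at room temperature.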

Assay [4] is described as follows: Stat Signaling Pathway (AID 446).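 Note: ME-180 cervical cancer cells given 40 pM IL-6 alongside compound; SIE-controlled beta-lactamase reporter measured as 460/530 nm FRET emission ratio; % is set by controls: 0 for no effect and ±100 for the full control effect.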 The note with it: ME-180 SIE beta-lactamase reporter, IL-6 stimulated, 5 h; at 7.69 µM (top of the series) unless noted. The procedure, abridged:
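ME-180 cells carrying a SIE-driven beta-lactamase reporter are stimulated with 40 pM IL-6 for 5 h at 37C in the presence of compound. The 460/530 nm FRET substrate ratio is read after 2.5 h at RT. Data are normalised to 300 pM IL-6 and to 125 nM JAK inhibitor controls.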

Assay [5] deals with Glucocorticoid receptor (Homo sapiens) (UniProt P04150). The assay can be described thus: GR-GFP Redistribution (AID 450;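 active = compounds whose dose series gives a full or clear partial fitted curve of increased nuclear translocation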; note: potency is the fitted concentration of half-maximal effect). The note with it: U2OS GR-GFP nuclear translocation, laser cytometry, 2 h.
Assay [6] shares this target. The assay can be described thus: GR-EFC Redistribution (AID 451; calls by dose curve; note: potency is the fitted concentration of half-maximal effect). The following applies: CHO-K1 GR-EFC translocation, beta-gal luminescence, 2 h. In outline: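 Translocation of GR-ED fusion to nuclear EA restores b-gal, read by luminescence after 1 h room-temperature detection. Engineered CHO-K1 biosensor cells, 1,000/well, exposed 2 h at 37 C to titrations up to 46 uM final.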

For assay [7], the target named is Mitogen-activated protein kinase 10 (Mus musculus) (UniProt Q61831). Nature of the assay: JNK3 AlphaScreen Assay (AID 530).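 Note: kinase came from lysate of stimulated human HepG2 cells; signal reports phosphorylation of biotinylated GST-cJun 1-79 at Ser73 with 10 µM ATP; % is set by controls: 0 for no effect and ±100 for the full control effect.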 The note with it: JNK3 lysate, c-Jun phosphorylation; series mostly up to 11.4 µM. The procedure, abridged: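 Compound titrations were preincubated 15 minutes at room temperature with substrate, antibody and pre-activated JNK3-containing HepG2 lysate. Reactions were started with 10 uM ATP and stopped with EDTA-containing bead buffer for AlphaScreen detection.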
A general note: In Alpha technology, singlet oxygen from a donor bead excites a nearby acceptor bead.

Assay [8] deals with 3',5'-cyclic-AMP phosphodiesterase 4B (Homo sapiens) (UniProt Q07343). Nature of the assay: qHTS Assay for Inhibitors of PDE-IV (AID 607; active = well fitted activation curve with a large enough effect in the main read-out, with a control signal flat, not every such curve was filed as active; note: % of control where 0% means no effect). The following applies: HEK293 ACTOne CNG channel cells, membrane potential fluorescence; series mostly up to 22.9 µM. The procedure, abridged: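 HEK293 ACTOne cells with CNG channel (1000/well), endogenous PDE4; membrane potential dye, compounds up to 22.9 uM final. Fluorescence Ex 535/Em 590; RO 20-1724 (100 uM final) as reference.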
A general note: Quantitative high-throughput screening tests each substance at several concentrations.

Assay [9] has as its target Cytochrome P450 3A4 (Homo sapiens) (UniProt P08684). Nature of the assay: qHTS Assay for Activators of Cytochrome P450 3A4 (AID 885; active = well fitted curve in the direction sought with a large enough effect; an effect the other way counts as inactive or inconclusive; note: nearly all actives have a fitted effect of over 65% in size). The note with it: recombinant CYP3A4, Luciferin-PPXE luminescence, 60 min; series mostly up to 11.4 µM. In outline: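 Human CYP3A4 (20 nM) with Luciferin-PPXE at 25 uM (its KM) in 200 mM KPO4; 10 min compound preincubation, then NADPH regeneration and 60 min reaction at RT. Luciferin read by luminescence; normalized to 57 uM ketoconazole full inhibition.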

For assay [10], the target named is Cytochrome P450 2C19 (Homo sapiens) (UniProt P33261). Nature of the assay: qHTS Assay for Inhibitors and Substrates of Cytochrome P450 2C19 (AID 899; active = well fitted curve in the direction sought with a large enough effect; an effect the other way counts as inactive or inconclusive; note: potency is the fitted concentration of half-maximal effect; nearly all actives have a fitted effect of over 60% in size). The note with it: recombinant CYP2C19, luciferin-H EGE luminescence; series mostly up to 11.4 µM. The procedure, abridged:
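Luminescence readout of luciferin formed from 10uM Luciferin-H EGE (KM level) by 5 nM CYP2C19 in 50mM KPO4. 60 min NADPH-driven reaction at 37C after 10 min compound preincubation; data scaled to 57uM ketoconazole inhibition.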

Assay [11] addresses Cytochrome P450 2D6 (Homo sapiens) (UniProt P10635). Nature of the assay: qHTS Assay for Inhibitors and Substrates of Cytochrome P450 2D6 (AID 891; active = well fitted curve in the direction sought with a large enough effect; an effect the other way counts as inactive or inconclusive; note: nearly all actives have a fitted effect of over 60% in size; note: potency is the fitted concentration of half-maximal effect;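 for activity change, negative = inhibition: luciferin methyl ether substrate demethylated by CYP2D6 with NADPH regeneration; % is set by controls: 0 for no effect and ±100 for the full control effect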). The following applies: recombinant CYP2D6, luciferin-ME EGE luminescence; series mostly up to 11.4 µM. The procedure, abridged:
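Human CYP2D6 (5 nM) with 30 uM Luciferin-ME EGE (at Km) in 100 mM KPO4, compound preincubated 10 min, then NADPH regeneration system for 60 min at room temperature. Luciferin read by luminescence; normalized to 1.43 uM quinidine.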

Assay [12] concerns the target Cytochrome P450 3A4 (Homo sapiens) (UniProt P08684). The assay can be described thus: qHTS Assay for Inhibitors and Substrates of Cytochrome P450 3A4 (AID 884; active = well fitted curve in the direction sought with a large enough effect; an effect the other way counts as inactive or inconclusive; note: potency is the fitted concentration of half-maximal effect; nearly all actives have a fitted effect of over 50% in size). The note with it: recombinant CYP3A4, Luciferin-PPXE luminescence; series mostly up to 57.1 µM. The procedure, abridged: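 20 nM human CYP3A4 with 25 uM Luciferin-PPXE (at KM) in 200 mM KPO4, preincubated 10 min with compound; NADPH regeneration started a 60 min RT reaction. Luciferin detected by luminescence, normalized to 57 uM ketoconazole as full inhibition.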

The nature of assay [13]: qHTS Assay for Identification of Small Molecule Agonists for Hypoxia Response Element Signaling Pathway (AID 914; active = well fitted activation curve with a large enough effect in the signal ratio, with a control signal flat, not every such curve was filed as active; the % refers to the signal ratio; note: % of control where 0% means no effect). The following applies: ME-180 (cervical carcinoma) HRE-bla reporter, beta-lactamase ratio, CoCl2, 17 h; activation: active compounds read high. The procedure, abridged: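 qHTS titration; ME-180 HRE-bla cells; EC50 CoCl2 co-treatment, 17 h at 37 degrees Celsius; CCF4 dye, ex 405nm, em 460nm and 530nm; %Activity from ratio; AC50.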

SMILES strings stand for the structures. Values without a mark were called inactive. Inconclusive results are not listed. Active and inactive are the calls of the source. Unless noted, calls come from the whole dose curve; as a rule, active = well fitted curve in either direction with a large enough effect (not every such curve was filed as active); inconclusive = small, poorly fitted or top-dose-only effect, or another doubt; inactive = flat fitted curve, though single readings scatter. Bounds are passed on as bounds.

3',5'-cyclic-AMP phosphodiesterase 4B (Homo sapiens), sequence (Q07343 whole entry, looked up): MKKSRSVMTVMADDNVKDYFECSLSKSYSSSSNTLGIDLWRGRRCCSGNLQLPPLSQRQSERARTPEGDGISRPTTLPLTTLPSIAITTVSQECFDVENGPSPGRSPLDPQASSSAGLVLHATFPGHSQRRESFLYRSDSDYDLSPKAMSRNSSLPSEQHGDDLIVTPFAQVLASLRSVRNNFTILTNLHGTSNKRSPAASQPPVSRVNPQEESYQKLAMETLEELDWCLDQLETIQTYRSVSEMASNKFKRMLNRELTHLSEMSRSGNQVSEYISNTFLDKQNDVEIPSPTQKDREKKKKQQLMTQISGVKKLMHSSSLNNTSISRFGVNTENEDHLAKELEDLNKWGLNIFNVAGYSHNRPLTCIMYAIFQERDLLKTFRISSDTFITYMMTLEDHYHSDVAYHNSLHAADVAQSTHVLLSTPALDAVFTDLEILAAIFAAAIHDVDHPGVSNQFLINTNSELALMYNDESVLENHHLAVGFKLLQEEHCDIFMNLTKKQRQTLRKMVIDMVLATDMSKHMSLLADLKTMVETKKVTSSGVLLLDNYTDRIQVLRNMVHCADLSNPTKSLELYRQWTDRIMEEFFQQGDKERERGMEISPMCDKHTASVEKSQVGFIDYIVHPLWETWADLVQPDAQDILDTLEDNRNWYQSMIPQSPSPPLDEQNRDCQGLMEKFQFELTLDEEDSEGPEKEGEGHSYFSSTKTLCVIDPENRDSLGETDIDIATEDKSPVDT
Cytochrome P450 1A2 (Homo sapiens), sequence (P05177 whole entry, looked up): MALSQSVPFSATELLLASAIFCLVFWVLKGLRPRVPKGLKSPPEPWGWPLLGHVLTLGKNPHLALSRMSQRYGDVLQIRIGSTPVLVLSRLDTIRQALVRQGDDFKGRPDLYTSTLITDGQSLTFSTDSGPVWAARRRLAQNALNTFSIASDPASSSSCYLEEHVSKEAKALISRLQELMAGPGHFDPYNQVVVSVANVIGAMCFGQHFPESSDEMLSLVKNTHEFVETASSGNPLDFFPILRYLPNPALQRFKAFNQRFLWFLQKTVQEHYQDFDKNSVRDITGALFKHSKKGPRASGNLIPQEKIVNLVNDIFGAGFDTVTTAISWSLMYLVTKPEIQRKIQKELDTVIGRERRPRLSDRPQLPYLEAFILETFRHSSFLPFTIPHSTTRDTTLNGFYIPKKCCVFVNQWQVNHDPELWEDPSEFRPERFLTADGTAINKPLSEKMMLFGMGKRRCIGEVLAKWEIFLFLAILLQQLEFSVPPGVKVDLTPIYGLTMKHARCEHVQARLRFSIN
Glucocorticoid receptor (Homo sapiens), sequence (P04150 whole entry, looked up, the tested form may be a part): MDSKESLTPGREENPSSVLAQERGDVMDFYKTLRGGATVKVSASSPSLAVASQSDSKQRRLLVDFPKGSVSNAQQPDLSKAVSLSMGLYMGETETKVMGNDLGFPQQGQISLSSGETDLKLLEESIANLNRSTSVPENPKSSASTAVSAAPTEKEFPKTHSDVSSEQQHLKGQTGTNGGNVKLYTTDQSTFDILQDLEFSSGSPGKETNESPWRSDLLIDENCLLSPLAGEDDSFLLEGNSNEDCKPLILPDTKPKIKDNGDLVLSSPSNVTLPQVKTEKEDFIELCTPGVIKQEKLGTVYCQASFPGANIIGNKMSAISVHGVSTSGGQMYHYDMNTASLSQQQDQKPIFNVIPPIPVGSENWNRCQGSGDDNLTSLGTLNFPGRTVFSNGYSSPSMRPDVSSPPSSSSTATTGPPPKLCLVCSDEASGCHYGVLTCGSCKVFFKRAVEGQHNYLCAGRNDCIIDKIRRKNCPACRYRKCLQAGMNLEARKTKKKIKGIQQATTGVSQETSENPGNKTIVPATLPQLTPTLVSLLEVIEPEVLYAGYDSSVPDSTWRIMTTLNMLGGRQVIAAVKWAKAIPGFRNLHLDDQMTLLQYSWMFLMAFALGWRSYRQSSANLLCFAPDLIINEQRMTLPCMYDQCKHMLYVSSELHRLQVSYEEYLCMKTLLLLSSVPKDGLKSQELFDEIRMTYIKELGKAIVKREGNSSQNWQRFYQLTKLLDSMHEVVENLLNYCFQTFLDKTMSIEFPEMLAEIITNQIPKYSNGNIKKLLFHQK
Cytochrome P450 2D6 (Homo sapiens), sequence (P10635 whole entry, looked up): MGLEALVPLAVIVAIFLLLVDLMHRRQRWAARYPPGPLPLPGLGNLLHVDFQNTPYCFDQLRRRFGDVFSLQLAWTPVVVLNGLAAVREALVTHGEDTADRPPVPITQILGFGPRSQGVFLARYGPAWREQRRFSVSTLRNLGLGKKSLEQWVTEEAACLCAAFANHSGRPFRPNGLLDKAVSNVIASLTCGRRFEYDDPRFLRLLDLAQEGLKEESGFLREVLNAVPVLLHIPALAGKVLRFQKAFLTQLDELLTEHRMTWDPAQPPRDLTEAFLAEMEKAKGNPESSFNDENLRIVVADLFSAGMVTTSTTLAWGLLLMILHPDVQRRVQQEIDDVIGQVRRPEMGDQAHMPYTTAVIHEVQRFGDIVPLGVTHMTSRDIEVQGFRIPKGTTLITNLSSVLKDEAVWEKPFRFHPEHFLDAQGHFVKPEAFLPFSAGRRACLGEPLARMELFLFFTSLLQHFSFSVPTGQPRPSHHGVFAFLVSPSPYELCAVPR
Cytochrome P450 3A4 (Homo sapiens), sequence (P08684 whole entry, looked up): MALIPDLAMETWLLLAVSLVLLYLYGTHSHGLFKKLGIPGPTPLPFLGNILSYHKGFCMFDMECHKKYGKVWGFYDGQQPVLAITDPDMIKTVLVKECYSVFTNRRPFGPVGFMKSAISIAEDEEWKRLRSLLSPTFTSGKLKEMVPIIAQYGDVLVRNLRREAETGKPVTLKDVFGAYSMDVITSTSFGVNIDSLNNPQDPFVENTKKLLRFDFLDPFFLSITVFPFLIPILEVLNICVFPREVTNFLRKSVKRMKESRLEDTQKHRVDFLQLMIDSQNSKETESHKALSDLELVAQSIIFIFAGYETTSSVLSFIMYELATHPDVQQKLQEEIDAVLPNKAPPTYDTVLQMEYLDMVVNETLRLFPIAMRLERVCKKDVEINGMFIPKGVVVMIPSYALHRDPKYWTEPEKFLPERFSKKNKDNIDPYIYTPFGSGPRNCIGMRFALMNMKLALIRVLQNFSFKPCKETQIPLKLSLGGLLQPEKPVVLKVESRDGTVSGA
Cytochrome P450 2C19 (Homo sapiens), sequence (P33261 whole entry, looked up): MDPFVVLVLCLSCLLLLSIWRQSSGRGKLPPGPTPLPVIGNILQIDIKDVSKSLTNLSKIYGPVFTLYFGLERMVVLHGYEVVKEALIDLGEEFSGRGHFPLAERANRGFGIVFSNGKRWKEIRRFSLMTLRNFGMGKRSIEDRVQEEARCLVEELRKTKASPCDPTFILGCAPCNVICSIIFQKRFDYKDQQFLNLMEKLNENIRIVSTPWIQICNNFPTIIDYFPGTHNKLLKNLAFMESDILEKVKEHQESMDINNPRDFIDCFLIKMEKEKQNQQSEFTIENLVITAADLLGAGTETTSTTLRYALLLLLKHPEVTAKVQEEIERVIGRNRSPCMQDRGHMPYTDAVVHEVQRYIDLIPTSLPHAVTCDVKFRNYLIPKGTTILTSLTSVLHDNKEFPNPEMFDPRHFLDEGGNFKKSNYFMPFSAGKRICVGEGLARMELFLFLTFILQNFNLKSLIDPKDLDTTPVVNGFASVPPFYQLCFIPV
Lysosomal acid glucosylceramidase (Homo sapiens), sequence (P04062 whole entry, looked up): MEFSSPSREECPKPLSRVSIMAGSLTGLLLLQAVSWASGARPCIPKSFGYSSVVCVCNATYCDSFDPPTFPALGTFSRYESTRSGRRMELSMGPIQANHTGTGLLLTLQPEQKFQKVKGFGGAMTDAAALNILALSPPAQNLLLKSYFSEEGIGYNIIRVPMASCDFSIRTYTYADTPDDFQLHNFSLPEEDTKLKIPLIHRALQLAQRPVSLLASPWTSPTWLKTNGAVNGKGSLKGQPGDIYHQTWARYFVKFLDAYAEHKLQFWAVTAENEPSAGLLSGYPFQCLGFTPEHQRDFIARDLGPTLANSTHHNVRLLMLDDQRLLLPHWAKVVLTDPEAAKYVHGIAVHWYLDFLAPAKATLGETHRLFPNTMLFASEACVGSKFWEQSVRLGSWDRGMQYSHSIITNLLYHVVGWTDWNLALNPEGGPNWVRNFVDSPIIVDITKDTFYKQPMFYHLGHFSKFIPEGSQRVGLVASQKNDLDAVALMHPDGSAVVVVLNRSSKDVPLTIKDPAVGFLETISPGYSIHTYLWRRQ

On to `c1ccc2sc(SCSc3nc4ccccc4s3)nc2c1`, for which the Potency in assay [1] is over 11.4 µM; in assay [3], 3.98 µM (active); in [5], over 46 µM; in assay [6], over 9.22 µM; in assay [10], 1.26 µM (active). The activity change, negative = inhibition in assay [2] is -1.38%. Further, in assay [4], the activity, negative = inhibition was 2.46%. Moreover, the Potency entry in assay [7], in assay [8] and in [9] was “inactive” throughout.
`CCN(Cc1cc(Cl)cc(C)c1O)Cc1c(O)ccc2ccccc12`: the Potency in assay [1] was over 11.4 µM; in [3], 1 µM (active); in [5] it was over 46 µM; in assay [6], over 9.22 µM; in [11], 1.26 µM (active); in assay [10], 1.26 µM (active). Moreover, in assay [2], the activity change, negative = inhibition was -8.15%. In addition, the activity, negative = inhibition in [4] was 1.25%. Also, the Potency result in assay [7] and in assay [8] was “inactive” throughout.
With `Cc1cc(Cl)nc2ccc(Cc3ccc4nc(Cl)cc(C)c4c3)cc12`, the Potency was over 11.4 µM in [1]; over 46 µM in assay [5]; over 9.22 µM in [6]; 3.16 µM (active) in assay [12]; 0.501 µM (active) in assay [10]. The activity change, negative = inhibition in [2] is -7.81%; in assay [3], -13.2% [at 2.29 µM]. Besides, the activity, negative = inhibition in [4] was -4.37%. In addition, the Potency entry in assay [7], in assay [8] and in [9] was “inactive” throughout.
Regarding `c1ccc(C[n+]2cccc(-c3cc4ccccc4[nH]3)c2)cc1`, the Potency was over 11.4 µM in assay [1]; 1.26 µM (active) in assay [3]; over 46 µM in assay [5]; over 9.22 µM in assay [6]; 1.26 µM (active) in assay [11]. In assay [2], the activity change, negative = inhibition is 2.74%. Further, in assay [4], the activity, negative = inhibition was -0.473%. In addition, the Potency result in assay [7] and in assay [8] was “inactive” in each case.
In the case of `COCCn1c(=O)c(-c2cc(F)cc(F)c2)nc2cnc(Oc3ccccc3)nc21`, the Potency in [1] is over 11.4 µM; in assay [3] it was 5.01 µM (active); in assay [5] it was over 9.22 µM; in assay [6], over 46 µM. In addition, the activity change, negative = inhibition in [2] was 0.911%. The activity, negative = inhibition in [4] was 0.0611%. In addition, the Potency entry in [7], in assay [8] and in assay [9] was “inactive” each time. Further, in assay [13], the activation was 20.9%.
For the compound `Cc1ccc(S(=O)(=O)O[C@H]2C[C@@H](C(C)(C)C)CC[C@@H]2c2ccccc2)cc1`, the Potency is over 11.4 µM in [1], over 46 µM in assay [5], over 9.22 µM in [6] and 3.16 µM (active) in assay [10]. Moreover, the activity change, negative = inhibition in assay [2] was 7.67%; in [3] it was -22.8% [at 2.29 µM]. The activity, negative = inhibition in [4] was 4.83%. Also, the Potency result in [7], in assay [8] and in assay [9] was “inactive” in each case.
Consider `C[C@@]12C[C@H](O)[C@@H]3[C@H](CCC4=CC(=O)CC[C@]43C)[C@H]1CC[C@@H]2c1csc(N)n1`, for which the Potency in assay [1] was over 11.4 µM; in assay [5], 1.73 µM (active); in assay [6], over 9.22 µM; in [12], 2.51 µM (active); in assay [10] it was 3.98 µM (active). Besides, the activity change, negative = inhibition is 4.13% in [2] and -9.8% [at 2.29 µM] in assay [3]. Also, the activity, negative = inhibition in assay [4] is -3.43%. Moreover, the Potency entry in [7], in [8] and in assay [9] was “inactive” in each case.
`Clc1ccc(Cl)c(SCCCN2CCNCC2)c1`: the Potency is over 11.4 µM in assay [1]; 0.501 µM (active) in assay [3]; over 46 µM in assay [5]; over 9.22 µM in assay [6]; 2.51 µM (active) in assay [11]. For the same compound, in [2], the activity change, negative = inhibition was 3.23%. Moreover, in [4], the activity, negative = inhibition was -0.882%. The Potency result in [7] and in [8] was “inactive” each time.
For `CN1CCc2ccccc2[C@@H]1Cc1ccccc1NC(=O)c1sc2ccccc2c1Cl`, the Potency in [1] was over 11.4 µM; in assay [3] it was 5.01 µM (active); in assay [5], over 46 µM; in [6] it was over 9.22 µM; in assay [12] it was 1.58 µM (active); in [11], 0.0794 µM (active). The Potency in assay [10] was 2.51 µM (active). Besides, the activity change, negative = inhibition in assay [2] was -4.19%. Besides, in [4], the activity, negative = inhibition is 4.41%. For the same compound, the Potency entry in assay [7], in [8] and in [9] was “inactive” each time.
Consider `Cc1ccc2nc(N/N=C\c3cccc(C)n3)cc(C)c2c1`, for which the Potency in assay [1] is over 11.4 µM; in [3] it was 0.631 µM (active); in assay [5], over 46 µM; in assay [6] it was over 9.22 µM; in assay [11], 3.16 µM (active). In [2], the activity change, negative = inhibition is -4.58%. Moreover, in assay [4], the activity, negative = inhibition is 7.26%. Further, the Potency entry in assay [7], in assay [8] and in [9] was “inactive” each time.
As to `N#CCCn1c(=O)c(-c2ccccc2)nc2cnc(OCc3ccccc3)nc21`, the Potency in assay [1] was over 11.4 µM; in assay [3] it was 3.16 µM (active); in assay [5] it was over 9.22 µM; in assay [6], over 46 µM. For the same compound, in assay [2], the activity change, negative = inhibition is -17.7%. The activity, negative = inhibition in [4] was -1.68%. Also, the Potency entry in assay [7], in [8] and in assay [9] was “inactive” in each case.
As to `NS(=O)(=O)c1cc2c(cc1Cl)=NC(CCC(=O)O)=NS=2(=O)O`, the Potency in [1] is over 11.4 µM; in assay [5] it was over 46 µM; in assay [6], over 9.22 µM. The activity change, negative = inhibition in [2] is -7.99%. In addition, the Potency result in [3], in assay [7], in [8] and in [11] was “inactive” throughout. Also, the activity, negative = inhibition in assay [4] is 10.8%.
With `Cc1ccc2ccccc2c1CSc1nc(N)nc2c1ncn2CC(C)C`, the Potency in assay [1] is over 11.4 µM; in assay [5], over 46 µM; in assay [6] it was over 9.22 µM; in [11], 3.98 µM (active); in assay [10], 3.98 µM (active). Besides, the values for the activity change, negative = inhibition in [2] and in [3] were -11.7% and -20.8% [at 2.29 µM], respectively. Besides, the activity, negative = inhibition in assay [4] is -19.8%. Besides, the Potency entry in assay [7] and in assay [8] was “inactive” throughout.

For the origin of these results see PubChem BioAssay (NCATS).
